Compound activity as filed in PubChem.
A549 tox: Nrf2 qHTS screen for inhibitors: counterscreen for cytotoxicity. A549 ARE-Fluc cells, CellTiter-Fluor viability, 18-24 h. Potency, µM (doses to about 46 µM), inactives show at the highest dose activity change, negative = cytotoxicity, hits mostly inhibitors. 0.16% of 390,000 active; further: potency means the concentration at half of the fitted maximal effect; on the % scale 0 is the no-effect control and ±100 the full control effect
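A549 ARE-Fluc cells in 5% FBS OPTI-MEM, 5000 cells/well, rested 2 h then exposed to compounds in concentration-response for 18-24 h at 37 °C. Viability by CellTiter-Fluor fluorescence (Ex 405/Em 525) after 30 min; luciferase luminescence (BugLite, 15 min, RT) read afterwards.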
Nrf2 inh: Nrf2 qHTS screen for inhibitors; A549 ARE-Fluc reporter, luciferase luminescence, 18-24 h; Potency, µM (titrated, usually from 46 µM), inactives show top-dose activity change, negative = inhibition, usual class: inhibitors; 2.1% of 360,000 active; AID 504444, 2011; further: potency means the concentration at half of the fitted maximal effect; on the % scale 0 is the no-effect control and ±100 the full control effect; nearly all actives have a fitted effect of over 60% in size
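Nrf2 activity is the BugLite luminescence, read 15 min after reagent at room temperature, following CellTiter-Fluor cytotoxicity readout (30 min, 37C). Compound titrations were applied for 18-24 h to 5000 A549 ARE_Fluc cells/well in 5% FBS OPTI-MEM.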
Nrf2 ARE act: qHTS of Nrf2 Activators. AREc32 ARE-luciferase reporter (MCF7-derived line), luminescence, 24 h. Potency, µM (titrated, usually from 46.1 µM), for the others: at the highest dose activation, usual class: activators. 0.31% of 410,000 active; further: potency means the concentration at half of the fitted maximal effect; % of control where 0% means no effect; nearly all actives have a fitted effect of over 65% in size
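Nrf2 activation is followed as ARE-luciferase induction in the AREc32 line after one day of compound treatment; luminescence is read with Steady-Glo.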
TCR act: Activators of T cell receptors: qHTS campaign | 330,000 tested, under 10 active | primary human leukocytes, anti-CD3, IL-2 HTRF, 48 h | Potency, µM (top dose mostly 9.22 µM), without a hit: at the highest dose activation of IL-2 secretion, actives largely listed as activators; further: % of control where 0% means no effect
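Primary human leukocytes receive a-CD3 beads and test compound and are incubated 48 hr. Secreted IL-2 is then assayed by HTRF, measuring 665nm acceptor emission after 320nm excitation of the europium donor.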
miR-21 act: qHTS Assay for Modulators of miRNAs and/orActivators of miR-21. 340,000 tested, under 10 active. AID 2288, 2010. HeLa miR-21 FLuc reporter, luciferase, 48 h. Potency, µM (titrated, usually from 38.3 µM), for the others: at the highest dose activity change, positive = activation, hits mostly activators;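 further: % of control where 0% means no effect; miR-21 action dims this reporter so a rising signal means less miR-21 action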
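HeLa cells stably expressing CMV-driven firefly luciferase with a downstream miR-21 binding sequence, endogenously expressing miR-21, were treated with titrations (up to about 40uM final) for 48 hours at 37 degree Celsius. Luciferase luminescence was read after lysis.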
ClpP mod: qHTS Assay for Activators of ClpP; ATP-dependent Clp protease proteolytic subunit (Bacillus subtilis (strain 168)), P80244; purified B. subtilis ClpP, FRET peptide cleavage, 20 min; Potency, µM (highest dose often 57.5 µM), inactives show at the highest dose activity change, negative = active; 1.9% of 340,000 active; AID 651965, 2013; active means well fitted falling curve with a large enough effect; inconclusive means small, poorly fitted or top-dose-only effect; inactive means no such curve, though single readings can be large or run the other way; further: potency means the concentration at half of the fitted maximal effect; the source files actives as falling curves though it sought activators and does not explain the sign; nearly all actives have a fitted effect of over 65% in size
Target sequence (P80244 whole entry, looked up): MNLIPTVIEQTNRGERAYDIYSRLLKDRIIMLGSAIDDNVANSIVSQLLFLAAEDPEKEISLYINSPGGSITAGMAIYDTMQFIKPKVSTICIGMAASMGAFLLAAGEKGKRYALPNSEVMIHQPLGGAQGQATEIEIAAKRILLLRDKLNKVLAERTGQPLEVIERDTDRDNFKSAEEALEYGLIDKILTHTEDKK
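Purified B. subtilis ClpP, 10 microg/mL final in Tris/HCl pH8 with KCl, BSA, glycerol and Tween-20, cleaved an Abz/nitrotyrosine-quenched decapeptide. Fluorescence (ex 320, em 430) was read at 0 and 20 min at room temperature. Delta was normalized to 5.8 microM ADEP and DMSO/no-enzyme controls.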
An asterisk follows results filed as active; ? = inconclusive; nt = no result given; [ ] = remark or other dose. Rows were chosen to be rich in hits. Some 3.7% of all compounds tested hit in one or more screens of this group. Unless noted, the call rests on the fitted dose curve; in most records, active means well fitted curve in the direction sought with a large enough effect; inconclusive means small, poorly fitted or top-dose-only effect, or another doubt; inactive means no such curve, though single readings can be large; an effect the other way counts as inactive or inconclusive.

SMILES	A549 tox	Nrf2 inh	Nrf2 ARE act	TCR act	miR-21 act	ClpP mod
COc1ccc(CC(=O)N2CCN(C)CC2)cc1	0%	0%	0%	nt	-5%	-4%
O=C(c1ccc2nc3ccc(Cl)cc3c(=O)n2c1)N1CCC2(CC1)OCCO2	4%	?	0%	nt	nt	14µM*
C[C@@H]1O[C@@H](O[C@H]2C[C@@H](O)[C@]3(CO)[C@H]4[C@H](O)C[C@]5(C)[C@@H](C6COC(=O)C6)CC[C@]5(O)[C@@H]4CC[C@]3(O)C2)[C@H](O)[C@H](O)[C@H]1O (stereo not given in full)	?	0.41µM*	-4%	-2%	?	0%
CCCOC1CCCN(C(=O)CCc2nnc(Cc3cccc(C)c3)o2)C1 (stereo not given)	2%	?	2%	nt	-41%	nt
CC1N(C)c2cc(NC(=O)c3ccco3)c(P(=O)(Nc3ccc([N+](=O)[O-])cc3)N3CCOCC3)cc2C1(C)C (stereo not given)	21µM*	16µM*	4%	2%	21%	-2%
CC(C)(C)c1nc(N2CCN(C(=O)c3ccco3)CC2)c2nnn(Cc3ccccc3Cl)c2n1	2%	18µM*	1%	-1%	0%	-23%
Cc1cc(C)c2c(ccc3cccc[n+]32)c1	?	1.3µM*	-1%	-2%	nt	0%
O=Nc1c(O)c2ccccc2c2ccccc12	?	23µM*	-3%	4%	nt	2%
Cc1ccc(-c2nc3ncccc3o2)cc1NC(=O)c1cccc(OCC(C)C)c1	0%	?	0%	nt	-1%	-9%
NC(=O)c1cc(N2CC2)c([N+](=O)[O-])cc1[N+](=O)[O-]	?	13µM*	1%	5%	nt	2%
O=S(=O)(CCN1CCN(c2ccccn2)CC1)c1ccc(Cl)cc1Cl	2%	3%	10%	-2%	1%	?
CCN(CC)c1ccc(/C=C2\C(=O)NC(=S)N(c3ccc(OC)cc3OC)C2=O)o1	13µM*	-20%	5%	0%	nt	-1%
CN(C)c1ccc(/C=C/C=C/c2sc3ccccc3[n+]2C)cc1	-12%	?	3%	18%	?	nt
CC1CCCN(c2ccc(C(=O)N3CCC4(CC3)OCCO4)cc2[N+](=O)[O-])C1 (stereo not given)	-7%	3%	0%	nt	1%	2%
CC1(C)Cc2c(c(N3CCOCC3)nc3sc4c(NCc5ccccc5)nnnc4c23)CS1	-2%	2.6µM*	-1%	-4%	-9%	-9%
CC1Cc2ccccc2CN1 (stereo not given)	nt	nt	nt	nt	nt	-2%
Cc1ccc(-n2nc3ccc(NC(=O)COc4ccccc4C)cc3n2)cc1	0%	10%	3%	nt	-8%	?
CC(C)[C@]1(O)[C@@H](OC(=O)c2ccc[nH]2)[C@@]2(O)[C@@]3(C)C[C@]4(O)O[C@@]5([C@H](O)[C@@H](C)CC[C@]35O)[C@@]2(O)C41C	-1%	15%	nt	nt	nt	nt
Cc1c(C(=O)NCCC2=CCCCC2)oc2ccc(S(=O)(=O)N3CCC4(CC3)OCCO4)cc12	-16%	7.3µM*	2%	3%	20%	?
Cc1cccc(N2CCN(C(=O)CCNS(=O)(=O)c3ccc4c(c3)oc(=O)n4C)CC2)c1C	2%	21µM*	2%	-4%	10%	nt
Cc1nn(Cc2ccccc2Cl)c(Cl)c1C(=O)O	8%	2%	0%	-8%	-1%	-1%
Cc1ccsc1-c1nc(CSCC(=O)N2CCC3(CC2)OCCO3)c(C)o1	-1%	-18%	0%	-61%	-1%	32µM*
COc1ccc([N+](=O)[O-])cc1CSc1ccccn1	8%	26%	11µM*	5%	-17%	1%
CCOc1ccc(-c2cc(C)[n+](CCO)c(-c3ccc(OCC)cc3)c2)cc1	-7%	12µM*	0%	-8%	?	3%
CN1C(=O)c2ccccc2Sc2ccc(NC(=O)NCc3ccc(Cl)cc3)cc21	-11%	15µM*	0%	nt	?	-4%
SMILES	A549 tox	Nrf2 inh	Nrf2 ARE act	TCR act	miR-21 act	ClpP mod
COC12C(COC(N)=O)C3=C(C(=O)C(C)=C(N)C3=O)N1CC1C2N1C (stereo not given)	-23%	0%	2%	7%	15%	0%
CCOC(=O)c1ccc(N2CCN(c3ccccc3F)CC2)c(NC(=O)Nc2ccc(Cl)c(Cl)c2)c1	11%	nt	-1%	nt	-1%	?
CCOC(=O)C1CCCN(c2ccc([N+](=O)[O-])c3nonc23)C1 (stereo not given)	18µM*	-27%	5%	0%	3%	-2%
Cc1ccccc1-c1nc(CS(=O)CC(=O)N2CCC3(CC2)OCCO3)c(C)o1 (stereo not given)	0%	-28%	0%	2%	-6%	-7%
O=C(c1ccc2c(c1)N(Cc1c(F)cccc1Cl)C(=O)c1ccccc1S2)N1CCC2(CC1)OCCO2	?	21µM*	0%	nt	-3%	-1%
CC(=O)Nc1ccc(S(=O)(=O)N(C)CCOCc2ccccc2)cc1	2%	nt	0%	-3%	10%	22µM*
Cc1cccc(-n2nc(C)c(C(=O)N3CCN(c4ccccc4)CC3)c2-n2cccc2)c1	-10%	?	0%	nt	12%	-1%
C#CCCC[C@@H]1OC(=O)CNC(=O)C([C@@H](C)CC)NC(=O)[C@@H]2CCCN2C(=O)C([C@@H](C)CC)OC(=O)[C@H](Cc2ccccc2)N(C)C(=O)[C@H](C(C)C)NC(=O)C1(C)C (stereo not given in full)	nt	nt	-2%	nt	nt	0%
O=C(NCc1ccc(Cl)cc1)C1CCN(C(=O)c2cnn(-c3ccccc3)c2-n2cccc2)CC1	-20%	?	7%	nt	23%	0%
O=P1(Nn2cnnc2)C=C(c2ccccc2)OC(c2ccccc2)=C1	?	6%	-1%	0%	-5%	0%
CN(C)c1ccc(/C=C/c2cc[n+](C)c3ccccc23)cc1	16µM*	8.2µM*	-1%	51%	?	1%
Cc1cccc(N2CCN(C(=O)CCS(=O)(=O)c3ccc4c(c3)oc(=O)n4C)CC2)c1C	4%	?	0%	-4%	9%	-1%
COc1ccc(NC(=O)CCn2cnc3onc(-c4ccc(F)cc4)c3c2=O)cc1OC	-14%	23µM*	3%	nt	-2%	-1%
